Assay outcomes (PubChem)
A selection: hits, their analogues and other compounds. The true share with any hit is near 3%.
Tau fibril FP – inhibitors of human tau fibril formation; K18 P301L tau heparin fibrillization, Alexa594 FP, 6 h; hit rate 0.39% among 280,000; Potency, µM (top dose mostly 57.7 µM), inactives show at the top dose activity, negative = inhibition, hits mostly inhibitors; note: nearly all actives have a fitted effect of over 55% in size
Target sequence (P10636 561-689 P618L limits assumed): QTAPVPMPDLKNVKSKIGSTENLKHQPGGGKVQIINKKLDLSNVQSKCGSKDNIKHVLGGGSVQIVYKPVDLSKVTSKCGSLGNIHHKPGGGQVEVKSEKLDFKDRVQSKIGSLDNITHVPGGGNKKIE
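K18 P301L tau (15 uM unlabeled/0.24 uM Alexa 594-labeled, final) + compound + heparin 20 uM final; 100 mM NaOAc pH 7; 6 hr 37 C; ThT 30 uM final added, 1 hr RT; FP ex 555/em 632 nm.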
TRb SRC2 PPI – TRbeta-SRC2 interaction inhibition. P10828. TRbeta-SRC2 peptide binding, fluorescence polarization; receptor liganded with 1 µM T3. Potency, µM (doses to about 106 µM), inactives show at the highest dose activity change, negative = inhibition, usual class: inhibitors. hit rate 0.065% among 280,000. AID 1469;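 note: plate controls were bound peptide for no effect and peptide without receptor for full effect; nearly all actives have a fitted effect of over 50% in size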
Target sequence (P10828 whole entry, looked up): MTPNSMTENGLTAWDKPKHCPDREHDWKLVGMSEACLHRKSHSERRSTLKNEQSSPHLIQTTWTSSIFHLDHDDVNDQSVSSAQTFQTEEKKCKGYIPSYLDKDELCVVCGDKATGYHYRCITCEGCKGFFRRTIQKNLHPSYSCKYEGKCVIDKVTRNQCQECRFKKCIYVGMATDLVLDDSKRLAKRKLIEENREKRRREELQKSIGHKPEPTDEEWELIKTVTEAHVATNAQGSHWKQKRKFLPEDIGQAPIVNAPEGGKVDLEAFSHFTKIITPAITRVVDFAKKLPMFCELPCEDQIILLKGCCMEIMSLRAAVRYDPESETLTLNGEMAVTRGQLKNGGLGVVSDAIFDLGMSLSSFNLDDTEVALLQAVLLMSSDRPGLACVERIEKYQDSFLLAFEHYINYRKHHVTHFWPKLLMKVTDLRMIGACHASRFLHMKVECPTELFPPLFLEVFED
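Assay buffer: 20 mM Tris-HCl, 100 mM NaCl, 10% glycerol, 1 mM EDTA, 0.01% NP-40, 1 mM DTT, 1 uM T3, 5% DMSO; TRb LBD 0.6 uM, Texas Red SRC2 20 nM; FP after 5 hr.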
Tau ThT inhib – inhibitors of human tau fibril formation, thioflavin T binding; P10636; recombinant tau K18 P301L, heparin-induced fibrillization, ThT fluorescence; Potency, µM (series often up to 57.4 µM), without a hit: at the highest dose activity, negative = inhibition, actives largely listed as inhibitors; hit rate 2.1% among 270,000; note: nearly all actives have a fitted effect of over 55% in size
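ThT emission at 510 nm, taken 1 hr after adding 30 uM dye, quantifies aggregates formed when 20 uM heparin acts on human tau K18 P301L for 6 hr at 37 C.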
TR SRC2 fluor cs – alters Texas Red total fluorescence, flagging assay interference | TRb/SRC2 Texas Red total fluorescence interference | hit rate 0.29% among 280,000 | Potency, µM (doses to about 106 µM), without a hit: top-dose fluorescence change, negative = quenching; active = well fitted curve in either direction with a large enough effect; inconclusive = small, poorly fitted or top-dose-only effect
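Human TRβ ligand-binding domain (0.6 uM) and Texas Red SRC2 peptide (20 nM) in Tris buffer with 1 uM T3 and 5% DMSO were incubated with pinned compound for 5 hr at ambient temperature. Total fluorescence was computed as S + 2P (555/632 nm).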
Tau fluor counter – counter-screen for tau fibril formation inhibitors; tau K18 P301L (four-repeat tau fragment) Alexa594 fluorescence, heparin fibrillization; Potency, µM (top dose mostly 57.7 µM), for inactives: at the highest dose activity change, negative = decrease; hit rate 0.93% among 280,000; note: nearly all actives have a fitted effect of over 55% in size
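Human K18 P301L tau (15 uM unlabeled plus 0.24 uM Alexa 594-labeled, final) in 100 mM sodium acetate pH 7 was mixed with compound and 20 uM heparin and incubated 6 hr at 37 C.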
* = called active by the depositor; ? = inconclusive; . = not tested or not shown; [ ] = another dose, or the depositor's remark. Unless noted, calls come from the whole dose curve; as a rule, active = well fitted curve in the direction sought with a large enough effect; inconclusive = small, poorly fitted or top-dose-only effect, or another doubt; inactive = no such curve, though single readings can be large; an effect the other way counts as inactive or inconclusive. Unless noted, % is set by controls: 0 for no effect and ±100 for the full control effect; potency is the fitted concentration of half-maximal effect.

SMILES	Tau fibril FP	TRb SRC2 PPI	Tau ThT inhib	TR SRC2 fluor cs	Tau fluor counter
C=CCOc1ccc2c(c1)C(=NO)c1cc(OCC=C)ccc1-2	?	3%	7.9µM*	2%	?
CC(=O)c1ccc(N2CCC(c3cc(-c4ccc(Cl)cc4Cl)n[nH]3)CC2)c([N+](=O)[O-])c1	?	0%	13µM*	-2%	?
COc1cc(OC)c(NC(=S)Nc2cccc(C(C)=O)c2)cc1Cl	0%	1%	?	4%	?
CCc1cccc(C)c1NC(=O)c1cn2c3c(ccc(Cl)c3c1=O)OC(C)C2 (stereo unspecified)	5%	-19%	12%	100µM*[quencher]	6%
CC(C)[C@@H](CC(=O)N[C@@H]1CCNC[C@H]1C(=O)N[C@H](CC(=O)N[C@@H](CCC(=O)O)CC(=O)O)Cc1c[nH]c2ccccc12)NC(=O)C[C@H](CO)NC(=O)[C@@H]1CCCC[C@H]1N	2%	-4%	-3%	-1%	0%
Cc1ccc(Nc2c(-c3ccncc3)nc3ccc(C)cn23)cc1	14%	9%	?	-1%	-28%
Cc1cccc(NC(=O)C2CCCN2S(=O)(=O)c2ccc3nc(-c4ccccc4)[nH]c3c2)c1 (stereo unspecified)	?	-6%	1%	-2%	20µM*[quencher]
CC(=C1C(=O)c2ccccc2C1=O)N1CCN(Cc2ccccc2)CC1	-6%	-2%	?	-2%	-26%
COC1=C/C(=C/c2c(N)n3nc(-c4ccc(C)cc4)sc3nc2=O)C=CC1=O	1%	7%	10µM*	-2%	?
O=C1NC(=S)S/C1=C\c1ccc(SCc2ccccc2)o1	-6%	4%	10µM*	-13%	?
CCCN(CCC)C(=O)Cn1c(=O)n(-c2ccc(C)cc2)c(=O)c2ccc(C(=O)NCc3ccccc3Cl)cc21	-8%	-3%	-11%	1%	-16%
O=C(NNC(=S)Nc1ccc(Cl)c(Cl)c1)c1cccc([N+](=O)[O-])c1	?	-10%	.	-5%	1.8µM*[quencher]
CC1(C)CC(=O)C(C(c2ccc(F)cc2)C2C(=O)CC(C)(C)CC2=O)C(=O)C1	-3%	-3%	-16%	-2%	-11%
Cc1[nH]n(-c2ccccc2)c(=O)c1C=Nc1ccc(S(=O)(=O)N=C(N)N)cc1	-4%	2%	.	1%	-14%
CC1=CC(=C(C#N)c2nc3ccccc3s2)C=C(C)N1Cc1ccco1	?	-7%	-18%	-3%	4µM*[quencher]
Oc1ccc2oc3c(c2c1C=NCc1ccncc1)CCCC3	?	2%	16µM*	-1%	?
N#C/C(=C\c1ccc(O)c(O)c1)C(=O)NCCCCc1ccccc1	2%	1%	16µM*	-5%	14µM*[quencher]
S=C([S-])NCCNC(=S)[S-].[Mn+2]	.	4%[201 µM]	.	3%[201 µM]	.
C=CCN1C(=O)/C(=c2\sc3nc(=O)c(Cc4ccc(OC)c(OC)c4)nn3c2=O)c2ccccc21	?	4%	28µM*	-4%	-30%
O=C(Nc1ccc(O)c2c(=O)cc(-c3ccccc3Cl)oc12)c1ccc(Br)cc1	5%	6%	14µM*	-4%	-18%
Cc1cccc(C(=O)Nc2sc3c(c2C(=O)Nc2ccccc2)CCC3)c1	-3%	-1%	0%	1%	-8%
Cc1[nH]n(S(=O)(=O)Cc2ccccc2)c(=O)c1N=Nc1ccccc1Cl	11%	-5%	16µM*	-2%	-22%
Cc1ccccc1OCC(=O)Nc1ccc(C(=O)OCc2cc(=O)n3ccsc3n2)cc1	-12%	4%	7%	-5%	-4%
CC/C=C\C/C=C\C/C=C\C/C=C\C/C=C\C/C=C\CCC(N)=O	6%	-1%	-10%	-2%	-4%
CN1CCN(C(=O)c2ccc3c(c2)N(Cc2c(F)cccc2Cl)C(=O)c2ccccc2S3)CC1	-1%	4%	-4%	-1%	-10%
SMILES	Tau fibril FP	TRb SRC2 PPI	Tau ThT inhib	TR SRC2 fluor cs	Tau fluor counter
C/C(=N\Nc1cccc([N+](=O)[O-])c1)c1cc(F)ccc1O	1%	-2%	2%	-1%	-4%
COc1cc(/C=N/N=C(/N)c2nonc2N)cc(Br)c1OCc1cccc(C)c1	28µM*	-6%	?	-3%	?
Cc1cccc(N2CCN(CCCNC(=O)c3sc4ncccc4c3-n3cccc3)CC2C)c1 (stereo unspecified)	-2%	7%	-4%	-4%	-5%
O=C(Nc1ccc(N2CCN(C(=O)c3ccco3)CC2)cc1)c1ccco1	4%	6%	?	-1%	-5%
O=C(Cn1c(-c2ccccc2)noc1=O)Nc1ccc(N2CCCCCC2)cc1	?	-20%	-14%	-4%	14µM*[quencher]
CCOC(=O)c1ccc(NC(=O)c2c(NCc3cc(OC)c(OC)cc3OC)sc3c2CCCC3)cc1	-4%	0%	?	-2%	?
Cc1cc2cc(CNC(=O)c3ccc(S(=O)(=O)N4CCCCC4)cc3)ccc2n1C	?	-8%	-16%	-3%	-13%
CCOc1ccccc1/C=N/NC(=O)Cc1csc(Nc2cccc(C(F)(F)F)c2)n1	11%	-12%	-17%	-1%	20µM*[quencher]
O=C(/C(=C/c1ccc(Cl)cc1)c1nc2ccccc2[nH]1)c1cccs1	?	-11%	16µM*	-5%	-29%
CC(C)(Oc1ccc(Br)cc1)C(=O)Nc1cc(-c2nc3ccccc3[nH]2)ccc1Cl	16µM*	-1%	-1%	6%	?
CSc1ccc(-c2nc3c(C)cccn3c2Nc2ccc3c(c2)OCCO3)cc1	15%	4%	?	-1%	?
CCCC(=O)NC(NC(=S)Nc1ccc(N=Nc2ccccc2)cc1)C(Cl)(Cl)Cl (stereo unspecified)	?	2%	14µM*	6%	?
COC(=O)c1c(C)sc(-c2c(-c3ccc4c(c3)OCCO4)[nH]c3c2c(=O)n(C)c(=O)n3C)c1O	?	4%	0%	-6%	?
Cc1ccc(C(=O)Nc2ccccc2)cc1S(=O)(=O)Nc1ccccc1	?	0%	-6%	0%	?
Fc1ccc(Nc2nc(SCc3ccccc3F)nc3ccccc23)cc1	7.9µM*	10%	?	-1%	?
Cn1c(O)c(N=Nc2ccc(F)cc2)c2ccccc21	-6%	4%	13µM*	-2%	-12%
N#Cc1ccc(C(=O)Nc2ccc(N3CCN(C(=O)c4ccco4)CC3)cc2)c(F)c1	-1%	1%	1µM*	1%	-17%
CCc1ccc(C(=O)/C=C/c2ccc([N+](=O)[O-])o2)cc1	?	-7%	8.9µM*	0%	?
CC=C(/C(=C/C)c1ccc(O)cc1)c1ccc(O)cc1	.	1%[53 µM]	.	-1%[53 µM]	.
Cc1ccc(C(=O)Nc2nc(=O)n(C(=O)c3ccccc3C)s2)cc1	?	-2%	14µM*	-1%	-23%
